Laboratory results taken from PubChem BioAssay (NCATS).
Several values for one entry are separate records, joined by “and”; a condition that tells them apart may be missing. Identical values can stand only once.

What follows are molecules tested against Cytochrome P450 3A4 (Homo sapiens) (UniProt P08684) (assay: qHTS Assay for Activators of Cytochrome P450 3A4 (AID 885; note: nearly all actives have a fitted effect of over 65% in size)). Details: recombinant CYP3A4, Luciferin-PPXE luminescence, 60 min; series mostly up to 57.1 µM; activity change, positive = activation: at the top concentration; active = well fitted activation curve with a large enough effect; inconclusive = small, poorly fitted or top-dose-only effect; inactive = no such curve, though single readings can be large or run the other way.
In short: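 Human CYP3A4 dealkylates Luciferin-PPXE to luciferin, which luciferase detection converts to light. Substrate was at its KM (25uM), buffer 200mM KPO4, reaction 60 min at RT.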

Sequence of Cytochrome P450 3A4 (Homo sapiens) (P08684 whole entry, looked up): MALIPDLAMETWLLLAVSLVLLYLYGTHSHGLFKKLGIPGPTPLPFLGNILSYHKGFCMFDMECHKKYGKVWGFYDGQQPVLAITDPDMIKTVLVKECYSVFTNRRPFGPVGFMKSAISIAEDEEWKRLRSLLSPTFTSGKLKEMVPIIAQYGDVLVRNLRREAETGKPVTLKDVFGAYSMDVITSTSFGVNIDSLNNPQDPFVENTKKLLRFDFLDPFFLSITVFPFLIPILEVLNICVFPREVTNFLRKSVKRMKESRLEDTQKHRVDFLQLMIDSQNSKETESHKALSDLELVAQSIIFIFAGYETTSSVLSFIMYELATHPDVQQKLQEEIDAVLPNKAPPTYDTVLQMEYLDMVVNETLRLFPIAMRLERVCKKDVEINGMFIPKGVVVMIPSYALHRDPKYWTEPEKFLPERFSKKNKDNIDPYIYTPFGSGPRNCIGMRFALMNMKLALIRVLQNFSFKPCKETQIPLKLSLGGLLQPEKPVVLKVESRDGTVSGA

Activity change, positive = activation, inactive:
CCc1cc2c(nc1CC)CCN(CC/C(C)=N/OCC[C@@H]1C=C[C@H](OC(C)=O)[C@H](COC(C)=O)O1)C2 -32.1% [at 11.4 µM]
COc1ccc(COC(=O)N/N=C2/C[C@@H](O)[C@@H](O)[C@@H]3[C@H]4C(=O)N(c5ccc(F)cc5F)C(=O)[C@@H]4CC[C@H]23)cc1 -51.6% [at 11.4 µM]
COC(=O)N1[C@H](C)C=C[C@]1(Cc1ccccc1)C(=O)NCc1ccccn1 -54.1%
COC(=O)c1cccc(C23CC4(C2)[C@H](CN(Cc2ccc(-c5ccccc5)cc2)[C@@H]4c2ccccc2)C3c2ccccc2)c1 (stereo not given in full) -42.7%
CCC1=C2CC[C@H]3C(=O)N(c4ccccc4)C(=O)[C@H]3[C@H]2[C@@]2(C)C(=O)N(CC(=O)OC)C(=O)N2C1=O -54.5%
COC(=O)[C@@H]1C[C@@H]2CC[C@@H](O)C[C@@H]2N1Cc1ccc(C)s1 -55.4%
CO[C@@H]1COC(=O)C/C=C\[C@@H](C)[C@@H]2C=C[C@H](O)[C@@H](COC(=O)CCC[C@H]1C)O2 -44.8% [at 11.4 µM]
COc1cc2c(Cc3c4c5c(cc(OC)c(OC)c5c5c(OC)c(OC)ccc35)CCN4C)c3c4c(cc(OC)c(OC)c4c2cc1OC)CCN3C -51.4%
CCc1cc2c(nc1CC)CCN(CC/C(C)=N/OC[C@@H](O)COCc1ccco1)C2 -38.2% [at 11.4 µM]
C[C@@H]1OC2C3=C(C(=O)[C@H]4O[C@@H]4[C@H]3O)[C@@H]1[C@H]1[C@H](C)OC=C3[C@H](O)[C@H]4O[C@H]4/C(=N\OCc4ccccc4)[C@@]321 -58.8% [at 11.4 µM]
CC(C)=CCC/C(C)=C/CO/N=C1/C[C@@H](O)[C@@H](O)[C@@H]2[C@@H]3C(=O)N(C[C@@H]4CCCO4)C(=O)[C@H]3CC[C@H]12 -35.7% [at 11.4 µM]
O=C1[C@H]2[C@H]3[C@H](O)[C@H](O)C/C(=N/OCc4ccccc4)[C@H]3CC[C@@H]2C(=O)N1Cc1ccc2c(c1)OCO2 -96.1% [at 11.4 µM]
COC(=O)c1ccc(C23CC4(C2)[C@H](CN(C)[C@@H]4c2ccccc2)C3c2ccc(C(F)(F)F)cc2)cc1 (stereo not given in full) -50.5%
O=C1[C@H]2[C@H]3[C@H](O)[C@H](O)C/C(=N/OC[C@@H](O)COCc4ccco4)[C@H]3CC[C@@H]2C(=O)N1Cc1ccccc1 -57.9% [at 11.4 µM]
CC(C)CO/N=C1/C[C@@H](O)[C@@H](O)[C@@H]2[C@@H]3C(=O)N([C@@H](C)c4ccccc4)C(=O)[C@H]3CC[C@H]12 -46.1% [at 11.4 µM]
C[C@H](O/N=C1/[C@H]2O[C@@H]2[C@@H](O)[C@H]2[C@H]1CCn1c(=O)n(-c3ccccc3)c(=O)n12)c1cn([C@H](CO)Cc2ccccc2)nn1 -48.5% [at 11.4 µM] and -48.2% [at 11.4 µM]
O=C1[C@H]2[C@H]3[C@H](O)[C@H](O)C/C(=N/OC[C@@H](O)COCc4ccco4)[C@@H]3CC[C@@H]2C(=O)N1C1CCCCC1 -51.1% [at 11.4 µM]
CC[C@@H]1CN2CCc3cc(OC)c(OC)cc3[C@@H]2C[C@@H]1C[C@H]1NCCc2cc(OC)c(OC)cc21 -39.5%
CC(=O)c1c(O)c(C)c(O)c2c1OC1=CC(=O)C(C(C)=O)C(=O)[C@@]12C (stereo not given in full) -59.8%
Cc1ccc(S(=O)(=O)N[C@H]2COC(=O)[C@@H](C)COC(=O)[C@H](C)NC(=O)C/C=C\[C@H]2C)cc1 -40.2% [at 11.4 µM]
C/C(CCN1CCCc2nc(C)c(C)cc21)=N\O[C@@H](C)c1cc(-c2c(C)cc(C)cc2C)no1 -56.9% [at 11.4 µM]
COC(=O)C/C=C\[C@@H](C)[C@@H](/C=N\O[C@@H]1O[C@H](COC(C)=O)[C@H](OC(C)=O)[C@H](OC(C)=O)[C@H]1OC(C)=O)OC -32.3% [at 11.4 µM]
FC(F)(F)c1ccc(C2[C@H]3CN(Cc4ccc(-c5ccccc5)cc4)[C@H](c4ccccc4)C34CC2(c2ccccc2)C4)cc1 (stereo not given in full) -45%
CC(=O)N1[C@H](C)C=C[C@]1(Cc1ccccc1)C(=O)NCCc1c[nH]c2ccccc12 -57.3%
COc1ccc(COC(=O)N/N=C2/C[C@@H](O)[C@@H](O)[C@@H]3[C@@H]4C(=O)N([C@@H](C)c5ccccc5)C(=O)[C@H]4CC[C@H]23)cc1 -54.4% [at 11.4 µM]
CCC1=C2CC[C@H]3C(=O)N(CC(=O)OC)C(=O)[C@H]3[C@H]2[C@@]2(C)C(=O)N(CC3CC3)C(=O)N2C1=O -52.9%
COC(=O)[C@@H]1C[C@@H]2CC[C@@H](O)C[C@@H]2N1Cc1ccc(C(F)(F)F)cc1 -53%
CO[C@H]1COC(=O)C/C=C\[C@@H](C)COC(=O)[C@@H](CCSC)NC(=O)C/C=C\[C@@H]1C -36.9% [at 11.4 µM] and -35.4% [at 11.4 µM]
Clc1ccc(C2[C@H]3CN(Cc4ccc(-c5ccccc5)cc4)[C@H](c4ccccc4)C34CC2(c2cccnc2)C4)cn1 (stereo not given in full) -52%
O=C1[C@H]2[C@H]3[C@H](O)[C@H](O)C/C(=N/OC[C@@H](O)COCc4ccco4)[C@H]3CC[C@@H]2C(=O)N1C1CCCCC1 -43.8% [at 11.4 µM]
CO[C@@H]1COC(=O)CC=C[C@@H](C)[C@@H]2C=C[C@H](O)[C@@H](COC(=O)C/C=C\[C@H]1C)O2 -43.1% [at 11.4 µM]
CO[C@H]1COC(=O)[C@H](Cc2ccccc2)NC(=O)C/C=C\[C@@H](C)[C@H](OC)COC(=O)C/C=C\[C@@H]1C -59.6% [at 11.4 µM]
CC(C)=CCC/C(C)=C/CO/N=C1/C[C@@H](O)[C@@H](O)[C@@H]2[C@@H]3C(=O)N(Cc4ccccc4)C(=O)[C@H]3CC[C@H]12 -49.8% [at 11.4 µM]
COC(=O)[C@@H]1CC[C@H](C)[C@@H](c2ccc(C)cc2)N1C(=O)c1ccc(/C=N\O[C@@H](C)CN2CCCc3nc(C)c(C)cc32)cc1 -48.9% [at 11.4 µM]
N#Cc1ccc(C23CC4(C2)[C@H](CN(CC2CCCCC2)[C@@H]4c2ccccc2)C3c2ccc(C(F)(F)F)cc2)cc1 (stereo not given in full) -55.3%
C#CCCCO/N=C1/C[C@@H](O)[C@@H](O)[C@@H]2[C@@H]3C(=O)N(C[C@@H]4CCCO4)C(=O)[C@H]3CC[C@@H]12 -39.4% [at 11.4 µM]
COC(=O)N1[C@H](C)C=C[C@]1(Cc1ccccc1)C(=O)NCc1ccc(N(C)C)cc1 -57.2%
CNC(=O)[C@H](C)/C=C(\c1cccnc1)C(NC(=O)OCc1ccccc1)c1ccc(C(=O)OC)cc1 (stereo not given in full) -42.7%
CC(C)=CCC/C(C)=C/CO/N=C1/C[C@@H](O)[C@@H](O)[C@@H]2[C@H]3C(=O)N(c4ccc(F)cc4F)C(=O)[C@@H]3CC[C@H]12 -35.2% [at 11.4 µM]
Cc1nc(NC2CCCCC2)c2nc(-c3ccccc3)n(CCCN3CCOCC3)c2n1 -51.2%
